The text below walks through data of PubChem BioAssay.

The source made the active and inactive calls.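 How the source made its calls: active means mean inhibition over 43.08%, the solvent-only control mean plus 3 SD; inactive means the rest.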

The inhibition is the drop in the measured response relative to a control, in per cent.

For the test, the target named is Nuclear receptor coactivator 3 (Homo sapiens) (UniProt Q9Y6Q9). Put plainly: NCOA3 GAL4-fusion reporter inhibition – cell-based, luminescence, quadruplicate, confirmation (AID 588792).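 Further: 0% = DMSO treated cells and 100% = gossypol at 36 µM.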 To be noted: HEK293 GAL4-SRC3 luciferase reporter, at 3.6 µM, stronger effect = higher value. For orientation: In a reporter assay the amount or activity of a reporter protein is the signal.
Sequence of Nuclear receptor coactivator 3 (Homo sapiens) (Q9Y6Q9 whole entry, looked up, the tested form may be a part): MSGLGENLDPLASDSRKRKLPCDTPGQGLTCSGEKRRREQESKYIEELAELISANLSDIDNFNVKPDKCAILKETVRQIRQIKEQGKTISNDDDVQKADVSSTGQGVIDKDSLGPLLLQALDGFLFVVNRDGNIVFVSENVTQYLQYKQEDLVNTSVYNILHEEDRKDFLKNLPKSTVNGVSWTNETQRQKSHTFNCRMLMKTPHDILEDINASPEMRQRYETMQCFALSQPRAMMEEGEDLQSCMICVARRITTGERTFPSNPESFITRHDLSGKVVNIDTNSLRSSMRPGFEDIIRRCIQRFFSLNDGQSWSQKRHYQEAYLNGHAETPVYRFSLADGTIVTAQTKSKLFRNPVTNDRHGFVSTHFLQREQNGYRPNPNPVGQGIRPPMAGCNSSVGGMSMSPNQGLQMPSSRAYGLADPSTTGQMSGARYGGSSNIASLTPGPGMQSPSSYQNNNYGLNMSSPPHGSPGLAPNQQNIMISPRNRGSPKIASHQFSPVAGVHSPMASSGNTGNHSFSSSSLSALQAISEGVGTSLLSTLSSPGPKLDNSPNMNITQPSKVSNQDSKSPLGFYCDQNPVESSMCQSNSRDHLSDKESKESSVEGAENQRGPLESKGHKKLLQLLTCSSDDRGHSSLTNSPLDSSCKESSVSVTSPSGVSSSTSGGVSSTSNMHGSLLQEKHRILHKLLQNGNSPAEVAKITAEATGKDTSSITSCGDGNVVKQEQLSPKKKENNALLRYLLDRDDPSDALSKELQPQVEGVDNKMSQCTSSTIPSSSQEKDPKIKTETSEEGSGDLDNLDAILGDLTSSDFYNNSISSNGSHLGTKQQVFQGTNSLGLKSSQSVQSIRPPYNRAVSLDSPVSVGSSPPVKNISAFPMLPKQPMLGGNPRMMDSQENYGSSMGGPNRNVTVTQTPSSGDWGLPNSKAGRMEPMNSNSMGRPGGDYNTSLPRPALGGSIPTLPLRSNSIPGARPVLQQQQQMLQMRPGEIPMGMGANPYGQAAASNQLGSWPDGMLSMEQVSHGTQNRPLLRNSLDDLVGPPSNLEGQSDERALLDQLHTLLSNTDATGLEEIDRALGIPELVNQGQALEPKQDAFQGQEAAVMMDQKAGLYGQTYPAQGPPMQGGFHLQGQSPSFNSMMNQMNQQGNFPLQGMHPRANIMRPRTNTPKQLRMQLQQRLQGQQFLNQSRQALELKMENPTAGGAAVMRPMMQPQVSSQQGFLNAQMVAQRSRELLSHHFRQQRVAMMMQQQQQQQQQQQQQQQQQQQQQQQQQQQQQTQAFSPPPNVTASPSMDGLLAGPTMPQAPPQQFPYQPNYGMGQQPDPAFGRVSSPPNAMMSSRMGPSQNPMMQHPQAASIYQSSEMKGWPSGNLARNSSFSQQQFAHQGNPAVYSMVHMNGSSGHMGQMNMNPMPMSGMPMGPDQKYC
Regarding `COc1ccc2nc(C)cc(SCC(=O)N/N=C/c3ccc(O)cc3O)c2c1`, the inhibition is 24.1% (inactive). On to `CCOC(=O)c1c(Nc2ccccc2OCCOC)n[nH]c1C`, for which the inhibition is -0.73% (inactive). The result for `O=C(OC1C2CCC1C1CN(CCc3ccccc3)CC12)c1ccccc1` (centres undefined) reads 11.2% (inactive). For `CCN(c1ccccc1)S(=O)(=O)c1ccc(C(=O)Nc2nnc(-c3ccco3)o2)cc1`, the inhibition was 8.7% (inactive). Regarding `C=CC[C@@H](CC(=O)N(CCO)Cc1ccccc1)C(=O)N[C@@H](C)COC(=O)[C@@H](CC=C)Cc1ccc(F)cc1`, the inhibition is 5.89% (inactive).

As for `COc1ccc(C2OC(=O)CC2C(=O)NCc2ccc(F)cc2)cc1OC` (centres undefined), the inhibition was -5.31% (inactive).

`CCCCCn1c(=O)[nH]c2cc(C(=O)N3CCN(c4ccc(C(C)=O)cc4)CC3)ccc2c1=O`: the inhibition was 0.25% (inactive). In the case of `CC(=O)Nc1ccc(C(=O)N/N=C/c2cc(Br)cc(Br)c2O)cc1` it was 6.09% (inactive). On to `O=C(Nc1ccc([N+](=O)[O-])cc1)Nc1nc(-c2ccc(Cl)s2)cs1`, for which the inhibition was 60.4% (active). On to `CCCCN(CCCC)C(=O)CSc1nnc(-c2cc(OC)c(OC)c(OC)c2)o1`, for which the inhibition was -1.92% (inactive).

For the molecule `COc1ccc(CCNC(=O)C(C)n2nc(C)c3c(C)n(-c4ccc(C)cc4)nc3c2=O)c(OC)c1` (centres undefined), the inhibition is 7.11% (inactive). For the molecule `COc1ccccc1NC(=O)Nc1nnc(Cc2ccc(F)cc2)s1`, the inhibition is 3.85% (inactive). As to `CC(=O)c1cccc(NC(=O)c2cc(S(=O)(=O)N3CCOCC3)cs2)c1`, the inhibition was 2.71% (inactive).

In the case of `O=C(CCN1CCOCC1)N/N=C/c1cc(Br)cc(Br)c1O`, the inhibition is 13.6% (inactive). For the molecule `O=C(Nc1nc2ccccc2s1)C1c2ccccc2Oc2ccccc21`, the inhibition was 39.2% (inactive).

Regarding `COc1ccc(NC(=O)c2cc3c(-c4ccc(OC)c(OC)c4)nn(C)c3s2)cc1OC`, the inhibition was 10.7% (inactive). Regarding `COc1cccc(/C=N/NC(=O)c2ccc(=O)n(C)c2)c1O`, the inhibition was 12.1% (inactive).

With `Cn1nnnc1Sc1ncnc2scc(-c3ccccc3)c12`, the inhibition is -4.36% (inactive). For `CCOC(=O)N1CCC2(CC1)C(C#N)=C(N)Oc1n[nH]c(CSc3ccc(C)cc3)c12`, the inhibition was 2.57% (inactive). In the case of `FC(F)(F)c1cccc(NC(=S)N(CCCN2CCCC2)Cc2cccn2Cc2ccc(Cl)cc2)c1` it was -14.5% (inactive); in that of `CC(C)(C)c1csc(Sc2ccc([N+](=O)[O-])cn2)n1`, 13.1% (inactive). As for `O=C(C1CCC1)N1CCN(c2ccnc3cc(Cl)ccc23)CC1`, the inhibition is 17% (inactive). On to `CN(C)c1cc[n+](CC(=O)Nc2ccc(Oc3ccccc3)cc2)cc1`, for which the inhibition is 15.7% (inactive). The result for `CCc1nc2ccccc2c(=O)n1NCCc1ccccc1` reads -4.18% (inactive). As to `Cc1nccc(-c2ccc(-n3cnc4ccccc43)cc2)n1`, the inhibition is 23.8% (inactive). For `Cc1nc2c(-c3ccc(F)cc3)cnn2c(N)c1-c1ccc(F)cc1`, the inhibition is 12% (inactive). Consider `COC(=O)c1sc(NC(=O)c2cc(-c3ccccc3)nc3ccccc23)c(C#N)c1C`, for which the inhibition was 5.32% (inactive). The result for `CCN(CC)S(=O)(=O)c1cccc(NC(=O)Nc2cccc(C(F)(F)F)c2)c1` reads 13.9% (inactive); that for `Nc1ccccc1SCC(=O)Nc1nc(-c2ccccc2)cs1`, 25% (inactive). In the case of `CC(=O)c1c(O)cc2c3c1OC(C)(C)C1CCC(C)(CC31)O2` (centres undefined) it was 46.2% (active). The result for `C=CCc1cc(C(=O)N2CCCCC2)ccc1O` reads 14.5% (inactive); that for `CCc1[nH]nc2c1C(C1C=CCCC1)C(C#N)=C(N)O2` (centres undefined), 24.7% (inactive). On to `O=C(CSc1nnc(COc2ccc(Cl)cc2)o1)N1CCOCC1`, for which the inhibition was -3.82% (inactive). The result for `COc1ccc(CN(C)C(=O)c2cccc(NC(=O)CC3SC(N4CCCCC4)=NC3=O)c2)c(OC)c1` (centres undefined) reads 26.9% (inactive); that for `COc1cccc(/C=N/Nc2nc3ccccc3n3cnnc23)c1O`, 13.4% (inactive); that for `COc1ccc(Oc2ccc(/C=C/C(=O)c3ccc(O)cc3)cc2[N+](=O)[O-])cc1`, -5.49% (inactive). Take `Cc1sc(-c2ccccn2)nc1OC(=O)c1ccc(F)cc1F`: the inhibition was 13.9% (inactive).

On to `CCc1nc2ccccc2c(C(=O)OCC(=O)Nc2cccc(S(=O)(=O)N3CCOCC3)c2)c1C`, for which the inhibition was 1.17% (inactive).

On to `Cc1ccc(C(=O)NC2c3ccccc3-c3ccccc32)cc1`, for which the inhibition was 11.3% (inactive).
